Data as given in PubChem BioAssay AID1159580 (chemical genetic matrix, 2015).
Among all 5,500 compounds or so, about 2,000 (36%) were called active. Not shown: some 18% with an inconclusive outcome. Rule as the data show it: active = normalized growth mostly below about 0.91 (no sharp cut-off); inconclusive = no clear call, values can overlap the other calls; inactive = mostly above about 0.92. The list shows a part of the results.

Experiment: chemical genetic growth profiling, strain panel (AID 1159580);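 also: tested at 20 µM; growth read once vehicle control cultures reached saturation at 30 °C; 1 = growth at the plate median or of vehicle wells; lower values mean less growth of the strain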
Conditions: growth OD

Measured: normalized growth

CC(=O)NS(=O)(=O)c1ccc(N)cc1
inactive: S. cerevisiae deletion strains, locus YJR066W, strain TOR1, active compounds read low 0.931 | S. cerevisiae deletion strains, locus YKL009W, strain mrt4, active compounds read low 0.975 | S. cerevisiae deletion strains, locus YKL068W, active compounds read low 0.989 | S. cerevisiae deletion strains, locus YKL085W, strain MDH1 (second series), active compounds read low 0.982 | S. cerevisiae deletion strains, locus YKL085W, strain MDH1, active compounds read low 0.982 | S. cerevisiae deletion strains, locus YKL160W, strain elf1, active compounds read low 1 | S. cerevisiae deletion strains, locus YKL190W, strain CNB1, active compounds read low 0.997 | S. cerevisiae deletion strains, locus YKR001C, strain vps1, active compounds read low 0.975 | S. cerevisiae deletion strains, locus YKR026C, strain gcn3, active compounds read low 1.01 | S. cerevisiae deletion strains, locus YKR091W, strain srl3, active compounds read low 1.01 | S. cerevisiae deletion strains, locus YLL001W, strain dnm1, active compounds read low 1 | S. cerevisiae deletion strains, locus YLL026W, active compounds read low 1.01 | S. cerevisiae deletion strains, locus YLL041C, strain sdh2, active compounds read low 1.02 | S. cerevisiae deletion strains, locus YLR027C, strain aat2, active compounds read low 1.01 | S. cerevisiae deletion strains, locus YLR039C, strain RIC1, active compounds read low 1 | S. cerevisiae deletion strains, locus YLR058C, strain SHM2, active compounds read low 0.992 | S. cerevisiae deletion strains, locus YLR102C, strain apc9, active compounds read low 0.988 | S. cerevisiae deletion strains, locus YLR113W, strain HOG1, active compounds read low 0.983 | S. cerevisiae deletion strains, locus YLR221C, strain rsa3, active compounds read low 1.01 | S. cerevisiae deletion strains, locus YLR258W, strain gsy2, active compounds read low 1.01 | S. cerevisiae deletion strains, locus YLR262C, strain YPT6 (second series), active compounds read low 1.03 | S. cerevisiae deletion strains, locus YLR262C, strain YPT6, active compounds read low 1 | S. cerevisiae deletion strains, locus YLR268W, strain sec22, active compounds read low 0.945 | S. cerevisiae deletion strains, locus YLR320W, strain mms22, active compounds read low 1.01 | S. cerevisiae deletion strains, locus YLR330W, strain CHS5, active compounds read low 0.993 | S. cerevisiae deletion strains, locus YLR342W, strain FKS1 (second series), active compounds read low 0.992 | S. cerevisiae deletion strains, locus YLR342W, strain FKS1, active compounds read low 1.01 | S. cerevisiae deletion strains, locus YLR357W, strain rsc2, active compounds read low 1.04 | S. cerevisiae deletion strains, locus YLR370C, strain arc18, active compounds read low 1.01 | S. cerevisiae deletion strains, locus YLR371W, strain rom2, active compounds read low 0.98 | S. cerevisiae deletion strains, locus YLR384C, strain iki3, active compounds read low 1.01 | S. cerevisiae deletion strains, locus YLR418C, strain cdc73, active compounds read low 0.968 | S. cerevisiae deletion strains, locus YML016C, strain PPZ1, active compounds read low 0.99 | S. cerevisiae deletion strains, locus YML032C, strain rad52, active compounds read low 0.976 | S. cerevisiae deletion strains, locus YML120C, strain ndi1, active compounds read low 1.01 | S. cerevisiae deletion strains, locus YML124C, strain tub3, active compounds read low 0.977 | S. cerevisiae deletion strains, locus YMR058W, strain fet3, active compounds read low 1.03 | S. cerevisiae deletion strains, locus YMR078C, strain ctf18, active compounds read low 0.985 | S. cerevisiae deletion strains, locus YMR125W, strain sto1, active compounds read low 1 | S. cerevisiae deletion strains, locus YMR129W, active compounds read low 1.01 | S. cerevisiae deletion strains, locus YMR205C, strain PFK2, active compounds read low 1.02 | S. cerevisiae deletion strains, locus YMR223W, strain ubp8, active compounds read low 0.996 | S. cerevisiae deletion strains, locus YMR231W, strain pep5, active compounds read low 1.01 | S. cerevisiae deletion strains, locus YMR307W, strain GAS1, active compounds read low 0.985 | S. cerevisiae deletion strains, locus YNL067W, strain RPL9B, active compounds read low 1 | S. cerevisiae deletion strains, locus YNL071W, strain lat1, active compounds read low 0.999 | S. cerevisiae deletion strains, locus YNL128W, strain TEP1, active compounds read low 0.978 | S. cerevisiae deletion strains, locus YNL183C, strain NPR1, active compounds read low 0.951 | S. cerevisiae deletion strains, locus YNL209W, strain ssb2, active compounds read low 1.03 | S. cerevisiae deletion strains, locus YNL233W, strain BNI4, active compounds read low 0.993 | S. cerevisiae deletion strains, locus YNL248C, strain rpa49, active compounds read low 1.03 | S. cerevisiae deletion strains, locus YNL250W, strain rad50, active compounds read low 0.971 | S. cerevisiae deletion strains, locus YNL271C, strain bni1, active compounds read low 0.973 | S. cerevisiae deletion strains, locus YNL298W, strain CLA4, active compounds read low 0.974 | S. cerevisiae deletion strains, locus YNL307C, strain MCK1, active compounds read low 0.97 | S. cerevisiae deletion strains, locus YNL322C, strain KRE1 (second series), active compounds read low 0.995 | S. cerevisiae deletion strains, locus YNL322C, strain KRE1, active compounds read low 0.992 | S. cerevisiae deletion strains, locus YNR049C, strain mso1, active compounds read low 1.01 | S. cerevisiae deletion strains, locus YNR052C, strain pop2, active compounds read low 0.977 | S. cerevisiae deletion strains, locus YOL006C, strain TOP1, active compounds read low 1.02 | S. cerevisiae deletion strains, locus YOL012C, strain htz1 0.651 | S. cerevisiae deletion strains, locus YOL147C, strain pex11, active compounds read low 0.985 | S. cerevisiae deletion strains, locus YOR001W, strain rrp6, active compounds read low 1.02 | S. cerevisiae deletion strains, locus YOR061W, strain CKA2, active compounds read low 0.989 | S. cerevisiae deletion strains, locus YOR069W, strain VPS5, active compounds read low 0.984 | S. cerevisiae deletion strains, locus YOR070C, strain gyp1, active compounds read low 1.02 | S. cerevisiae deletion strains, locus YOR080W, strain dia2, active compounds read low 1.01 | S. cerevisiae deletion strains, locus YOR083W, strain WHI5, active compounds read low 1 | S. cerevisiae deletion strains, locus YOR106W, strain vam3, active compounds read low 1.02 | S. cerevisiae deletion strains, locus YOR136W, strain idh2, active compounds read low 0.996 | S. cerevisiae deletion strains, locus YOR144C, strain elg1, active compounds read low 0.987 | S. cerevisiae deletion strains, locus YOR184W, strain ser1, active compounds read low 0.989 | S. cerevisiae deletion strains, locus YOR231W, strain MKK1, active compounds read low 0.997 | S. cerevisiae deletion strains, locus YOR265W, strain rbl2, active compounds read low 1.01 | S. cerevisiae deletion strains, locus YOR270C, strain vph1, active compounds read low 1.04 | S. cerevisiae deletion strains, locus YOR290C, strain snf2, active compounds read low 1 | S. cerevisiae deletion strains, locus YOR316C, strain cot1, active compounds read low 0.982 | S. cerevisiae deletion strains, locus YPL051W, strain arl3, active compounds read low 1.02 | S. cerevisiae deletion strains, locus YPL078C, strain atp4, active compounds read low 1.01 | S. cerevisiae deletion strains, locus YPL106C, strain sse1, active compounds read low 1.01 | S. cerevisiae deletion strains, locus YPL240C, strain hsp82, active compounds read low 1.02 | S. cerevisiae deletion strains, locus YPL241C, strain CIN2, active compounds read low 0.995 | S. cerevisiae deletion strains, locus YPL256C, strain CLN2, active compounds read low 1 | S. cerevisiae deletion strains, locus YPR119W, strain clb2, active compounds read low 0.995 | S. cerevisiae deletion strains, locus YPR141C, strain kar3, active compounds read low 0.981 | S. cerevisiae deletion strains, locus YPR163C, strain tif3, active compounds read low 0.982 | S. cerevisiae deletion strains, locus YPR167C, strain met16, active compounds read low 0.982 | S. cerevisiae deletion strains, strain wtn01, active compounds read low 0.969 | S. cerevisiae strains, strain wild type, active compounds read low 1
